{
  "source": "the supplement of paper PMC8728848",
  "binders": {"B1": {"name": "FimA (Actinomyces oris) (protein)", "chain": "MHHHHHHSSGVDLGTENLYFQSNAETPNYGNIKTDATGSLVIHKHLTGGGKDIGTPTGTAQNADDKGPAVEGVVFTAYPITDINLKDPAGWDTISNLSRTGVPDSACANPAAPTLGAHQFGTPKVSPATTKEGLATITEMPVQAYLVCETTTPGDIVQKAKPFVVTIPHPNTAAGADGQWIYDVNVYPKNEAIDVDKTIQAQKLNGYGVGSLIKFPVESTAPTLDAKSFYKYFQLKDTLDERLSEVTATDVSLEGTPLQPTDYKVETKQQTVTVTFTAEGLKKIKAAPGKKVSAVFQGKVTKAGNGAITNRAQVISDTLYAEQPPTPETPPTDPENPPTSDEVISRWGDLSIKKVDTHQQGQTKAGLQGAQFQLYKAKNAYANTCSNEKEGAPIAINGQTTLTTDAQGAIDIKGLFISDSIDGADRDNQVNAMERCYVLVETKAPAGYVLPAGNGAATPVKVKAGEETTDNVTVENTKQSVPGLPLTG"}},
  "assay_in_all_cases": "glycan array binding signal (z-score within array); higher = stronger binding",
  "settings_in_all_cases": "glycan notation: IUPAC condensed, linker removed",
  "key": {"[1]": {"target": "Fuc(a1-2)Gal(b1-3)GalNAc(b1-3)Gal", "procedure,_shortened": "(§1)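 Glycan array data were curated from 3228 arrays in the Consortium for Functional Glycomics database and kept only where the protein sequence was available. Glycan names were converted to IUPAC-condensed notation, and columns mapping to the same glycan were averaged. The binding signal is a within-array Z-score, averaged across arrays of the same protein sequence at different concentrations or buffers and across linkers. Negative Z-scores can be read as non-binding.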"}, "[2]": {"target": "Fuc(a1-2)Gal(b1-3)GlcNAc(b1-3)GalNAc", "procedure,_shortened": "as §1"}, "[3]": {"target": "Fuc(a1-2)Gal(b1-4)Glc", "procedure,_shortened": "as §1"}, "[4]": {"target": "Fuc(a1-2)Gal(b1-4)GlcNAc6S", "procedure,_shortened": "as §1"}, "[5]": {"target": "Fuc(a1-2)Gal(b1-4)[Fuc(a1-3)]GlcNAc(b1-2)[Fuc(a1-2)Gal(b1-4)[Fuc(a1-3)]GlcNAc(b1-4)]Man(a1-3)[Fuc(a1-2)Gal(b1-4)[Fuc(a1-3)]GlcNAc(b1-2)Man(a1-6)]Man(b1-4)GlcNAc(b1-4)GlcNAc", "procedure,_shortened": "as §1"}, "[6]": {"target": "Fuc(a1-2)Gal(b1-4)[Fuc(a1-3)]GlcNAc(b1-3)Gal(b1-4)[Fuc(a1-3)]GlcNAc(b1-3)Gal(b1-4)[Fuc(a1-3)]GlcNAc", "procedure,_shortened": "as §1"}, "[7]": {"target": "Fuc(a1-2)[Gal(a1-3)]Gal(b1-4)GlcNAc(b1-2)Man(a1-3)[Fuc(a1-2)[Gal(a1-3)]Gal(b1-4)GlcNAc(b1-2)Man(a1-6)]Man(b1-4)GlcNAc(b1-4)GlcNAc", "procedure,_shortened": "as §1"}, "[8]": {"target": "Fuc(a1-2)[Gal(a1-4)]Gal(b1-4)GlcNAc", "procedure,_shortened": "as §1"}, "[9]": {"target": "Fuc(a1-2)[GalNAc(a1-3)]Gal(b1-4)GlcNAc(b1-3)GalNAc", "procedure,_shortened": "as §1"}, "[10]": {"target": "Fuc(a1-3)[Gal(b1-4)]GlcNAc(b1-6)GalNAc", "procedure,_shortened": "as §1"}, "[11]": {"target": "Fuc(a1-3)[Gal3S(b1-4)]Glc", "procedure,_shortened": "as §1"}, "[12]": {"target": "Fuc(a1-3)[GalNAc(b1-4)]GlcNAc", "procedure,_shortened": "as §1"}, "[13]": {"target": "Gal(a1-3)Gal(b1-3)GlcNAc", "procedure,_shortened": "as §1"}, "[14]": {"target": "Gal(a1-4)Gal(b1-4)GlcNAc(b1-2)Man(a1-3)[Gal(a1-4)Gal(b1-4)GlcNAc(b1-2)Man(a1-6)]Man(b1-4)GlcNAc(b1-4)GlcNAc", "procedure,_shortened": "as §1"}, "[15]": {"target": "Gal(b1-3)GalNAc", "procedure,_shortened": "as §1"}, "[16]": {"target": "Gal(b1-3)GalNAc(b1-4)Gal(b1-4)Glc", "procedure,_shortened": "as §1"}, "[17]": {"target": "Gal(b1-3)GlcNAc(a1-6)Gal(b1-4)GlcNAc", "procedure,_shortened": "as §1"}, "[18]": {"target": "Gal(b1-3)GlcNAc(b1-3)Gal(b1-4)GlcNAc(b1-2)Man(a1-3)[Gal(b1-3)GlcNAc(b1-3)Gal(b1-4)GlcNAc(b1-2)Man(a1-6)]Man(b1-4)GlcNAc(b1-4)GlcNAc", "procedure,_shortened": "as §1"}, "[19]": {"target": "Gal(b1-3)[Fuc(a1-4)]GlcNAc(b1-3)Gal(b1-4)[Fuc(a1-3)]GlcNAc", "procedure,_shortened": "as §1"}, "[20]": {"target": "Gal(b1-4)Gal", "procedure,_shortened": "as §1"}, "[21]": {"target": "Gal(b1-4)GlcNAc(b1-2)Man(a1-6)[GlcNAc(b1-2)Man(a1-3)]Man(b1-4)GlcNAc(b1-4)GlcNAc", "procedure,_shortened": "as §1"}, "[22]": {"target": "Gal(b1-4)GlcNAc(b1-3)Gal(b1-4)GlcNAc(b1-3)Gal(b1-4)GlcNAc(b1-3)Gal(b1-4)GlcNAc(b1-3)Gal(b1-4)GlcNAc(b1-2)Man(a1-3)[Gal(b1-4)GlcNAc(b1-3)Gal(b1-4)GlcNAc(b1-3)Gal(b1-4)GlcNAc(b1-3)Gal(b1-4)GlcNAc(b1-3)Gal(b1-4)GlcNAc(b1-2)Man(a1-6)]Man(b1-4)GlcNAc(b1-4)GlcNAc", "procedure,_shortened": "as §1"}, "[23]": {"target": "Gal(b1-4)GlcNAc(b1-3)Gal(b1-4)GlcNAc(b1-3)Gal(b1-4)GlcNAc(b1-3)Gal(b1-4)GlcNAc(b1-3)Gal(b1-4)GlcNAc(b1-2)[Gal(b1-4)GlcNAc(b1-3)Gal(b1-4)GlcNAc(b1-3)Gal(b1-4)GlcNAc(b1-3)Gal(b1-4)GlcNAc(b1-3)Gal(b1-4)GlcNAc(b1-6)]Man(a1-6)[Gal(b1-4)GlcNAc(b1-3)Gal(b1-4)GlcNAc(b1-3)Gal(b1-4)GlcNAc(b1-3)Gal(b1-4)GlcNAc(b1-3)Gal(b1-4)GlcNAc(b1-2)Man(a1-3)]Man(b1-4)GlcNAc(b1-4)[Fuc(a1-6)]GlcNAc", "procedure,_shortened": "as §1"}, "[24]": {"target": "Gal3S(b1-4)[Fuc(a1-3)]Glc6S", "procedure,_shortened": "as §1"}, "[25]": {"target": "Gal6S(b1-4)GlcNAc6S", "procedure,_shortened": "as §1"}, "[26]": {"target": "GalNAc(b1-4)GlcNAc(b1-2)Man", "procedure,_shortened": "as §1"}, "[27]": {"target": "GalNAc(b1-4)GlcNAc6S", "procedure,_shortened": "as §1"}, "[28]": {"target": "GalNAc3S(b1-4)[Fuc(a1-3)]GlcNAc", "procedure,_shortened": "as §1"}, "[29]": {"target": "GlcA(b1-3)Gal", "procedure,_shortened": "as §1"}, "[30]": {"target": "GlcNAc(a1-6)Gal(b1-4)GlcNAc", "procedure,_shortened": "as §1"}, "[31]": {"target": "GlcNAc(b1-2)[GlcNAc(b1-4)]Man(a1-3)[GlcNAc(b1-2)Man(a1-6)]Man(b1-4)GlcNAc(b1-4)GlcNAc", "procedure,_shortened": "as §1"}, "[32]": {"target": "GlcNAc(b1-3)Gal(b1-4)Glc", "procedure,_shortened": "as §1"}, "[33]": {"target": "GlcNAc(b1-4)GlcNAc", "procedure,_shortened": "as §1"}, "[34]": {"target": "GlcNAc(b1-4)[GlcNAc(b1-6)]GalNAc", "procedure,_shortened": "as §1"}, "[35]": {"target": "Man(a1-2)Man(a1-2)Man(a1-3)Man", "procedure,_shortened": "as §1"}, "[36]": {"target": "Man(a1-2)Man(a1-3)[Man(a1-2)Man(a1-6)]Man(a1-6)[Man(a1-2)Man(a1-2)Man(a1-3)]Man", "procedure,_shortened": "as §1"}, "[37]": {"target": "Neu5Ac(a2-3)Gal", "procedure,_shortened": "as §1"}, "[38]": {"target": "Neu5Ac(a2-3)Gal(b1-3)GlcNAc(b1-2)Man(a1-3)[Neu5Ac(a2-3)Gal(b1-3)GlcNAc(b1-2)Man(a1-6)]Man(b1-4)GlcNAc(b1-4)GlcNAc", "procedure,_shortened": "as §1"}, "[39]": {"target": "Neu5Ac(a2-3)Gal(b1-3)[Fuc(a1-4)]GlcNAc(b1-3)Gal(b1-4)[Fuc(a1-3)]GlcNAc", "procedure,_shortened": "as §1"}, "[40]": {"target": "Neu5Ac(a2-3)Gal(b1-4)Glc", "procedure,_shortened": "as §1"}, "[41]": {"target": "Neu5Ac(a2-3)[Neu5Ac(a2-6)]GalNAc", "procedure,_shortened": "as §1"}, "[42]": {"target": "Neu5Ac(b2-6)GalNAc", "procedure,_shortened": "as §1"}},
  "note": "This is one part of a sample in which the strongest signals are shown more often than they occur.",
  "data": [
    {"binder": "B1", "values": [
      {"measurement": "glycan array binding signal (z-score)", "setting": "[1]", "result": 11.8},
      {"measurement": "glycan array binding signal (z-score)", "setting": "[2]", "result": -0.927},
      {"measurement": "glycan array binding signal (z-score)", "setting": "[3]", "result": -0.719},
      {"measurement": "glycan array binding signal (z-score)", "setting": "[4]", "result": -0.627},
      {"measurement": "glycan array binding signal (z-score)", "setting": "[5]", "result": -0.358},
      {"measurement": "glycan array binding signal (z-score)", "setting": "[6]", "result": -0.317},
      {"measurement": "glycan array binding signal (z-score)", "setting": "[7]", "result": 5.11},
      {"measurement": "glycan array binding signal (z-score)", "setting": "[8]", "result": 5.14},
      {"measurement": "glycan array binding signal (z-score)", "setting": "[9]", "result": -0.408},
      {"measurement": "glycan array binding signal (z-score)", "setting": "[10]", "result": -0.64},
      {"measurement": "glycan array binding signal (z-score)", "setting": "[11]", "result": -0.294},
      {"measurement": "glycan array binding signal (z-score)", "setting": "[12]", "result": 3.5},
      {"measurement": "glycan array binding signal (z-score)", "setting": "[13]", "result": -0.412},
      {"measurement": "glycan array binding signal (z-score)", "setting": "[14]", "result": -0.497},
      {"measurement": "glycan array binding signal (z-score)", "setting": "[15]", "result": 0.278},
      {"measurement": "glycan array binding signal (z-score)", "setting": "[16]", "result": 3.27},
      {"measurement": "glycan array binding signal (z-score)", "setting": "[17]", "result": -0.165},
      {"measurement": "glycan array binding signal (z-score)", "setting": "[18]", "result": -0.744},
      {"measurement": "glycan array binding signal (z-score)", "setting": "[19]", "result": 0.459},
      {"measurement": "glycan array binding signal (z-score)", "setting": "[20]", "result": 0.292},
      {"measurement": "glycan array binding signal (z-score)", "setting": "[21]", "result": -0.044},
      {"measurement": "glycan array binding signal (z-score)", "setting": "[22]", "result": 3.42},
      {"measurement": "glycan array binding signal (z-score)", "setting": "[23]", "result": 5.1},
      {"measurement": "glycan array binding signal (z-score)", "setting": "[24]", "result": 3.23},
      {"measurement": "glycan array binding signal (z-score)", "setting": "[25]", "result": 4.75},
      {"measurement": "glycan array binding signal (z-score)", "setting": "[26]", "result": -0.783},
      {"measurement": "glycan array binding signal (z-score)", "setting": "[27]", "result": 4.1},
      {"measurement": "glycan array binding signal (z-score)", "setting": "[28]", "result": -0.099},
      {"measurement": "glycan array binding signal (z-score)", "setting": "[29]", "result": 0.311},
      {"measurement": "glycan array binding signal (z-score)", "setting": "[30]", "result": -1.18},
      {"measurement": "glycan array binding signal (z-score)", "setting": "[31]", "result": -0.403},
      {"measurement": "glycan array binding signal (z-score)", "setting": "[32]", "result": -0.311},
      {"measurement": "glycan array binding signal (z-score)", "setting": "[33]", "result": -0.621},
      {"measurement": "glycan array binding signal (z-score)", "setting": "[34]", "result": -0.564},
      {"measurement": "glycan array binding signal (z-score)", "setting": "[35]", "result": 4.88},
      {"measurement": "glycan array binding signal (z-score)", "setting": "[36]", "result": -0.88},
      {"measurement": "glycan array binding signal (z-score)", "setting": "[37]", "result": -0.143},
      {"measurement": "glycan array binding signal (z-score)", "setting": "[38]", "result": -0.233},
      {"measurement": "glycan array binding signal (z-score)", "setting": "[39]", "result": 0.196},
      {"measurement": "glycan array binding signal (z-score)", "setting": "[40]", "result": -0.06},
      {"measurement": "glycan array binding signal (z-score)", "setting": "[41]", "result": 0.518},
      {"measurement": "glycan array binding signal (z-score)", "setting": "[42]", "result": -0.85}
    ]}
  ]
}
